# Measurements taken from ChEMBL document CHEMBL2218924, “A broad activity screen in support of a chemogenomic map for kinase signalling research and drug discovery” (Biochem J, 2013).
# Columns and labels:
# [1] = target: T1, Serine/threonine-protein kinase Sgk3 (Homo sapiens) (UniProt Q96BR1); settings: at 1 µM
# T1 sequence (whole entry): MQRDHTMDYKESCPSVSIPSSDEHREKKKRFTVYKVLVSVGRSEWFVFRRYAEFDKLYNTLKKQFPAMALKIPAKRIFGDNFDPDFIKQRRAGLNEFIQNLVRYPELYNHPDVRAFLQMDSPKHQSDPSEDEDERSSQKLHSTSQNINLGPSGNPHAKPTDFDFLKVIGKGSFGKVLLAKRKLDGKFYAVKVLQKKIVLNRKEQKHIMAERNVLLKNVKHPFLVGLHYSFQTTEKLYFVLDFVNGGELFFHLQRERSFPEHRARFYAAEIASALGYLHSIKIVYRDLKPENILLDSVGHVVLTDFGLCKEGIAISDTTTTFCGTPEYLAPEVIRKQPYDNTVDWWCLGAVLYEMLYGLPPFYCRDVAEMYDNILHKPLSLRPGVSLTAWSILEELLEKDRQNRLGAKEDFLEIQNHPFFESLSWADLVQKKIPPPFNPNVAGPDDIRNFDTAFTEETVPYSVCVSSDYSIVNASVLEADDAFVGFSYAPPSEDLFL
# [2] = target: T1, Serine/threonine-protein kinase Sgk3 (Homo sapiens); settings: at 10 µM
# [3] = target: Serine/threonine-protein kinase SIK1 (Homo sapiens) (UniProt P57059); settings: at 1 µM
# Chain of Serine/threonine-protein kinase SIK1 (Homo sapiens) (P57059 whole entry): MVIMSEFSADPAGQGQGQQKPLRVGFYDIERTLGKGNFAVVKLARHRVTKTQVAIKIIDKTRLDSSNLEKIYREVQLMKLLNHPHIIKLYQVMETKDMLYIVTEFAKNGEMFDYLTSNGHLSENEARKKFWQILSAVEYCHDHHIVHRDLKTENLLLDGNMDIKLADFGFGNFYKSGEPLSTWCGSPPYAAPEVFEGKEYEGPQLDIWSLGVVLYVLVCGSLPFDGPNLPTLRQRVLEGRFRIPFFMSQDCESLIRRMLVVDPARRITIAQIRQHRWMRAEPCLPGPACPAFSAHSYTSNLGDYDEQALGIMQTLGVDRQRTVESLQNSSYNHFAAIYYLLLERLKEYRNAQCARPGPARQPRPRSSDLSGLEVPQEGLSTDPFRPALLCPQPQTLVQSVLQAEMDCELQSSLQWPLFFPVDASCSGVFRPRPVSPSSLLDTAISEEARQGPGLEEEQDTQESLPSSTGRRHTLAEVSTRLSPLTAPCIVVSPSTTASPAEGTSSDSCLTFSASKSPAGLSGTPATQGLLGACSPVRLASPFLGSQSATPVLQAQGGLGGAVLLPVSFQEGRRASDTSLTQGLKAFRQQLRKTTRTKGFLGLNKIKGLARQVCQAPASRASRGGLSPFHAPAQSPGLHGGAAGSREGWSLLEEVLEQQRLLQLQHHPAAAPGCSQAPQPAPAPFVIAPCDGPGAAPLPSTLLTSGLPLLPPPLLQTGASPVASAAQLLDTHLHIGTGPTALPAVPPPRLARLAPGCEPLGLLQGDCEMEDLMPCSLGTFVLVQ
# [4] = target: Serine/threonine-protein kinase SIK1 (Homo sapiens) (UniProt P57059); settings: at 10 µM
# [5] = target: SRSF protein kinase 2 (Homo sapiens) (UniProt P78362); settings: at 1 µM
# Chain of SRSF protein kinase 2 (Homo sapiens) (P78362 whole entry, looked up): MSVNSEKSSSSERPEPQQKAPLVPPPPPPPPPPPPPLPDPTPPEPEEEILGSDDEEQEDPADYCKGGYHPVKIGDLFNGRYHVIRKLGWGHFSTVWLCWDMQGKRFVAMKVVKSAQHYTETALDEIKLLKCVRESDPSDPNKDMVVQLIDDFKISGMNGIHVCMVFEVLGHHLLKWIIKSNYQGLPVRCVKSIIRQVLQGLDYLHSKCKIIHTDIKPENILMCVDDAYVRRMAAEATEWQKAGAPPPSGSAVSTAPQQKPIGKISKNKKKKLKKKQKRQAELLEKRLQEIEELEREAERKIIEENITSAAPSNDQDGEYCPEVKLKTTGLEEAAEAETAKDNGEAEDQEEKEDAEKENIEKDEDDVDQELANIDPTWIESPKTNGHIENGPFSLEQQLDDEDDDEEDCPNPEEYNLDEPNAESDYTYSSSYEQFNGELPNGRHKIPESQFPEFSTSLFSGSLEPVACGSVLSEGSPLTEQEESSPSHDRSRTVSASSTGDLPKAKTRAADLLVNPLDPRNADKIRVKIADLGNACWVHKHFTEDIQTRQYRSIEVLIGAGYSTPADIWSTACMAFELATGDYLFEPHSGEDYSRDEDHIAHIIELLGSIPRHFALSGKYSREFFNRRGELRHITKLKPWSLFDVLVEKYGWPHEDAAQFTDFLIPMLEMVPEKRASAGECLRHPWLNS
# [6] = target: SRSF protein kinase 2 (Homo sapiens) (UniProt P78362); settings: at 10 µM
# [7] = target: Serine/threonine-protein kinase 33 (Homo sapiens) (UniProt Q9BYT3); settings: at 1 µM
# Chain of Serine/threonine-protein kinase 33 (Homo sapiens) (Q9BYT3 whole entry, looked up): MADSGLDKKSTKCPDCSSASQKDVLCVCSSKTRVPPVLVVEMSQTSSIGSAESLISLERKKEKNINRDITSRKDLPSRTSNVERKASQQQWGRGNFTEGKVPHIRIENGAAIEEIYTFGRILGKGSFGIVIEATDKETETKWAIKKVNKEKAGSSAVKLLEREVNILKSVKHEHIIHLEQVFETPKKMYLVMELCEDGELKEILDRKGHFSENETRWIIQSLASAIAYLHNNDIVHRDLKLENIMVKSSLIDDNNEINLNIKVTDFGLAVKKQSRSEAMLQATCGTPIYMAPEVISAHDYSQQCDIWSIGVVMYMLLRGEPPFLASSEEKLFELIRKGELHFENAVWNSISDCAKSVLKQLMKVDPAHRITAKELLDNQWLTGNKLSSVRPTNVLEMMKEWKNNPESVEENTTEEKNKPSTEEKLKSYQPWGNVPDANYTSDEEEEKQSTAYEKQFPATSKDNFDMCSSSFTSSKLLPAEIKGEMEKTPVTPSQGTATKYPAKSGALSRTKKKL
# [8] = target: Serine/threonine-protein kinase 33 (Homo sapiens) (UniProt Q9BYT3); settings: at 10 µM
# [9] = target: Serine/threonine-protein kinase PLK2 (Homo sapiens) (UniProt Q9NYY3); settings: at 1 µM
# Chain of Serine/threonine-protein kinase PLK2 (Homo sapiens) (Q9NYY3 whole entry, looked up): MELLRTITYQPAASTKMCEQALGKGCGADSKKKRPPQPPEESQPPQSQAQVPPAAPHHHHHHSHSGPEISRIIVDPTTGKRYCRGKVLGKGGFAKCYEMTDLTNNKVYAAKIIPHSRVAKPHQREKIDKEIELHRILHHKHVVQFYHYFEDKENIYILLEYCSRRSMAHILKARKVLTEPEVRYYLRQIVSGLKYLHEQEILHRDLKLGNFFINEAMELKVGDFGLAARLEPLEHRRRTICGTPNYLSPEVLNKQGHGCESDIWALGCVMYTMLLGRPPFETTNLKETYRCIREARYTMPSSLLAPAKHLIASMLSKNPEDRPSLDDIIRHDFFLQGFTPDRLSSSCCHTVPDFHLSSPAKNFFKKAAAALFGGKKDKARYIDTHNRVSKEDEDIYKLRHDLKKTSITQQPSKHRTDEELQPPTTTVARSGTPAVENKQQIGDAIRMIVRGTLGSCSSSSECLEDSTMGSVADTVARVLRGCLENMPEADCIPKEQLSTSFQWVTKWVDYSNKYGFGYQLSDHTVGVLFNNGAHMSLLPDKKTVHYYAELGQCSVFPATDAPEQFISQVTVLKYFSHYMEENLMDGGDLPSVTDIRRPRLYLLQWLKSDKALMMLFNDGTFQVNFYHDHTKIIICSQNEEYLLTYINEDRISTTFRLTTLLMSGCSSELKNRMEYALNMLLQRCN
# [10] = target: Serine/threonine-protein kinase PLK2 (Homo sapiens) (UniProt Q9NYY3); settings: at 10 µM
# [11] = target: Tyrosine-protein kinase SYK (Homo sapiens) (UniProt P43405); settings: at 1 µM
# [12] = target: Tyrosine-protein kinase SYK (Homo sapiens) (UniProt P43405); settings: at 10 µM
# [13] = target: T2, Mitogen-activated protein kinase kinase kinase 7 (Homo sapiens) (UniProt O43318); settings: at 1 µM
# T2 sequence (whole entry): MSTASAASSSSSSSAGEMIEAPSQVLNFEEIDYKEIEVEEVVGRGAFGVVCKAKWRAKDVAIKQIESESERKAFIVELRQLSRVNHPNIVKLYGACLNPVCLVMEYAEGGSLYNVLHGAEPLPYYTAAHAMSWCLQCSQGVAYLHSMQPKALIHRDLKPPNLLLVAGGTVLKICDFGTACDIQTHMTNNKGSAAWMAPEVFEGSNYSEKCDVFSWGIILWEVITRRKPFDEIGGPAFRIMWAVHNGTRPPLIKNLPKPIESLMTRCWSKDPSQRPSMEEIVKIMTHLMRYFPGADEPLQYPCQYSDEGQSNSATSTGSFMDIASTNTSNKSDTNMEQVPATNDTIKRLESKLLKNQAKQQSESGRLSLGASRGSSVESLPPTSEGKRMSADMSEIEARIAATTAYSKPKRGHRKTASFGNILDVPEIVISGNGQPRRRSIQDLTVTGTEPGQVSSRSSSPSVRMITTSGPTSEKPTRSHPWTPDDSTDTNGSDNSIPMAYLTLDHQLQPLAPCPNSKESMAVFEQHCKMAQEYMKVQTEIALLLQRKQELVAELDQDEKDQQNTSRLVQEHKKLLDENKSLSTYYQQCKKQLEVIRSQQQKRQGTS
# [14] = target: T2, Mitogen-activated protein kinase kinase kinase 7 (Homo sapiens); settings: at 10 µM
# [15] = target: T3, Serine/threonine-protein kinase TAO1 (Homo sapiens) (UniProt Q7L7X3); settings: at 1 µM
# T3 sequence (whole entry): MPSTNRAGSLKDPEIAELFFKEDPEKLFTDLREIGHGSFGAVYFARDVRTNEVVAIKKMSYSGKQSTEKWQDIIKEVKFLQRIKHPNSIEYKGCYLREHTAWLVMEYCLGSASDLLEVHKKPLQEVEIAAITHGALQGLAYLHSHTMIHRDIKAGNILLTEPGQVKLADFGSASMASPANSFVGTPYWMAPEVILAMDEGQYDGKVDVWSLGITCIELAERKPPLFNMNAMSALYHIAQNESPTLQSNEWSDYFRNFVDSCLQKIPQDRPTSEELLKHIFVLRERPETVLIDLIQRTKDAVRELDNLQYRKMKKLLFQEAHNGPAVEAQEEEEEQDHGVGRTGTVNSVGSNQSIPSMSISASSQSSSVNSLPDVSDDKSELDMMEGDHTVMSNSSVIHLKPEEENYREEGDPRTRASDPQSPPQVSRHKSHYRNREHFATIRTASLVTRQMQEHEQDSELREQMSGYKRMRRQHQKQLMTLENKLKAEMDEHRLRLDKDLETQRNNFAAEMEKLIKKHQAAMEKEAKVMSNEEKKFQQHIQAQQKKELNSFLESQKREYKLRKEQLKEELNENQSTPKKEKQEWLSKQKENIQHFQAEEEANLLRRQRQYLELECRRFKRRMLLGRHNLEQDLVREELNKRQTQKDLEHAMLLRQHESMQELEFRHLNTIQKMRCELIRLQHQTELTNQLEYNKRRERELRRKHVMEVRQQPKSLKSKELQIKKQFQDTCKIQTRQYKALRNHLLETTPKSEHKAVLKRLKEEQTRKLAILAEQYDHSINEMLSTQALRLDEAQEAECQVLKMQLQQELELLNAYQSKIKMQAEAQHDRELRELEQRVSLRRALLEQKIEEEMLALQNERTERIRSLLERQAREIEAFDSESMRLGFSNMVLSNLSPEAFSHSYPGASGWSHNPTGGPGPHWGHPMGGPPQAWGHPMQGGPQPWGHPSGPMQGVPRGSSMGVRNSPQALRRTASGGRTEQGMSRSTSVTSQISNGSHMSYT
# [16] = target: T3, Serine/threonine-protein kinase TAO1 (Homo sapiens); settings: at 10 µM
# [17] = target: SRSF protein kinase 1 (Homo sapiens) (UniProt Q96SB4); settings: at 1 µM
# Chain of SRSF protein kinase 1 (Homo sapiens) (Q96SB4 whole entry): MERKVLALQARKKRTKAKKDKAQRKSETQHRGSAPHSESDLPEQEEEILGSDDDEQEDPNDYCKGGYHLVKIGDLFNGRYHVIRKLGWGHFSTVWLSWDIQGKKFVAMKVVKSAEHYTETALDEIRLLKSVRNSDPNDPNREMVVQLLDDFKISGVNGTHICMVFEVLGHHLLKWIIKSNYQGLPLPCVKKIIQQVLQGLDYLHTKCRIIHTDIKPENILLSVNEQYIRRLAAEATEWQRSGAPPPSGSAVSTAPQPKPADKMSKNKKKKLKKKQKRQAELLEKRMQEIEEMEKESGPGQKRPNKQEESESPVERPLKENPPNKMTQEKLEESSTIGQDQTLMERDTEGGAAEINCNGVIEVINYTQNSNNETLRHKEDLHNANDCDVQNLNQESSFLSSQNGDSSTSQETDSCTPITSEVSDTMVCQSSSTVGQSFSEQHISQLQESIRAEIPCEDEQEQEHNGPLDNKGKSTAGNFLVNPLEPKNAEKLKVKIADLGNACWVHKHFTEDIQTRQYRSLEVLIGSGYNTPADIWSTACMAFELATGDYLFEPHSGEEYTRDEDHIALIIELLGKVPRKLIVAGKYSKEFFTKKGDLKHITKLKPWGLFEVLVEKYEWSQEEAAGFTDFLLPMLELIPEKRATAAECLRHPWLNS
# [18] = target: SRSF protein kinase 1 (Homo sapiens) (UniProt Q96SB4); settings: at 10 µM
smiles,measurement,setting,value
O=c1cc(N2CCOCC2)oc2c1ccc1ccccc12,residual activity,[1],97%
Nc1nc(Nc2ccc(S(N)(=O)=O)cc2)nn1C(=O)c1c(F)cccc1F,residual activity,[1],106%
CCCC(=O)Oc1ccc2[nH]c(C(=O)c3cc4ccccc4[nH]3)cc2c1,residual activity,[1],94%
COc1cc(OC)c(/C=C2\C(=O)Nc3ccccc32)c(OC)c1,residual activity,[1],92%
same,residual activity,[2],84%
same,residual activity,[3],106%
same,residual activity,[4],93%
same,residual activity,[5],104%
same,residual activity,[6],86%
same,residual activity,[7],92%
same,residual activity,[8],92%
same,residual activity,[9],100%
same,residual activity,[10],92%
same,residual activity,[11],102%
same,residual activity,[12],96%
same,residual activity,[13],92%
same,residual activity,[14],81%
same,residual activity,[15],95%
same,residual activity,[16],83%
O=C1NC(=O)/C(=C/c2ccc3c(c2)OC(F)(F)O3)S1,residual activity,[1],109%
O=[N+]([O-])c1ccc(-c2nc(-c3ccc(F)cc3)c(-c3ccncc3)[nH]2)cc1,residual activity,[1],111%
CCCCc1c(-c2ccc(OC)cc2)[nH]c2nccnc12,residual activity,[1],100%
O=c1c2ccccc2[nH]c(=S)n1CCN1CCC(=C(c2ccc(F)cc2)c2ccc(F)cc2)CC1,residual activity,[1],118%
O=C1c2ccccc2-c2nc3nnnn3nc21,residual activity,[17],107%
same,residual activity,[18],111%
same,residual activity,[6],101%
same,residual activity,[7],103%
same,residual activity,[8],100%
same,residual activity,[9],73%
same,residual activity,[10],34%
CCc1nc(-c2ccc(OC)cc2)[nH]c1-c1ccncc1,residual activity,[1],115%
same,residual activity,[2],79%
same,residual activity,[3],139%
same,residual activity,[5],102%
same,residual activity,[6],74%
same,residual activity,[7],105%
same,residual activity,[8],100%
same,residual activity,[9],112%
same,residual activity,[10],100%
same,residual activity,[11],113%
same,residual activity,[12],107%
COc1cc2ncnc(Nc3ccc(O)c(Br)c3)c2cc1OC,residual activity,[1],99%
CC(=O)O/N=C1\C(=C2\C(=O)Nc3cc(Br)ccc32)Nc2ccccc21,residual activity,[1],114%
c1ccc(-c2n[nH]c3c2oc2ccccc23)cc1,residual activity,[1],94%
Cc1cc(Nc2nc(-c3ccccc3)nc3ccccc23)n[nH]1,residual activity,[1],107%
